Measurements: PubChem BioAssay (EPA / NIEHS)
Values joined by “and” are separate entries in the source; they are usually repeats but may differ in a detail not shown here. Equal entries are not always repeated. Where a structure was tested more than once in an assay, its records may differ in their call. Active and inactive are the calls of the source. The calls were made as follows: active = hit-call score of the fitted dose curve at least 0.9, where 1 is the maximum; inactive = score below 0.9.

The compounds below were run on Matrix Metallopeptidase 1 (MMP1), MMP1 (gene 4312) (assay: BSK_BE3C_MMP1: BioMAP Diversity Plus: BE3C Assay for Matrix Metallopeptidase 1 (MMP1) Biomarker Activity (AID 2283024)). Conditions: primary human bronchial epithelial cells; actives raise or lower the signal.
Protocol: BSK_BE3C is a cell-based, multiplexed-readout assay that uses bronchial epithelial cell, a human lung primary cell, with measurements taken at 24 hours after chemical dosing in a 96-well plate.BSK_BE3C_MMP1 is an assay component measured in the BSK_BE3C assay. It measures MMP-1 antibody related to regulation of gene expression using ELISA technology.Data from the assay component BSK_BE3C_MMP1 was analyzed into 1 assay endpoint. This assay endpoint, BSK_BE3C_MMP1, was analyzed with bidirectional fitting relative to DMSO as the negative control and baseline of activity. Using a type of binding reporter, gain or loss-of-signal activity can be used to understand changes in the signaling as they relate to the gene MMP1. Furthermore, this assay endpoint can be referred to as a primary readout, because this assay has produced multiple assay endpoints where this one serves a signaling function. To generalize the intended target to other relatable targets, this assay endpoint is annotated to the protease intended target family, where the subfamily is matrix metalloproteinase.
The levels of cell surface (or secreted, indicated by the prefix "s") biomarker endpoints were measured by ELISA. Overt cytotoxicity to cells in confluent adherent cultures (all systems other than the BT system) was assessed by measuring total protein levels using sulforhodamine B (SRB) staining in parallel cultures at the time of biomarker measurements, indicated as SRB endpoints. For proliferation assays for adherent cell types, individual cell types are cultured at sub-confluence and relative cell numbers quantified by SRB staining at time points optimized for each system (48 h: 3C and CASM3C systems; 72 h: BT and HDF3CGF systems; 96 h: SAg system). SRB was performed by staining cells with 0.1% SRB after fixation with 10% TCA and reading wells at 560 nm.Viability and proliferation of PBMC (T cells) was quantified by Alamar Blue reduction for the SAg and BT systems. For PBMC viability (referred to as PBMC Cytotoxicity within the assay endpoint names), cells were plated (75,000/well in a 96-well plate) and then chemical samples added for 1 h before addition of activators, SEB and TSST-1 (20 ng/mL final concentration each). Cells were incubated for 90 h. Then, Alamar Blue (20 uL/well) (Invitrogen, Cat DAL1100) was added for 6 h, and the plates were read with a fluorescence microplate reader at 546/580 nm (excitation/emission). For PBMC proliferation, cells were plated and activated as above but incubated for only 16 h prior to addition of Alamar Blue. Plates were read after 6 h.

| SMILES | outcome | AC50 |
| --- | --- | --- |
| C=CCN(CC=C)C(=O)C(Cl)Cl | inactive |  |
| Cc1ccc(OP(=O)(Oc2ccc(C)cc2)Oc2ccc(C)cc2)cc1 (tested in a mixture with another compound) |  | 3.35 µM (active) |
| CC(=O)/C=C/c1ccccc1 | inactive |  |
| CCCC[N+](CCCC)(CCCC)CCCC | inactive | 3.97 µM (active) |
| CCCOC(=O)c1ccccc1C(=O)OCCC | inactive |  |
| CC(C)CCCCCCCOP(=O)(Oc1ccccc1)Oc1ccccc1 | inactive |  |
| CCC(C)c1cc([N+](=O)[O-])cc([N+](=O)[O-])c1OC(=O)C=C(C)C (centres undefined) |  | 34.2 µM (active) |
| Nc1ccc(-c2ccc(N)c(N)c2)cc1N | inactive |  |
| CNC(=O)Oc1cc(C)c(SC)c(C)c1 | inactive |  |
| O=[N+]([O-])C=Cc1ccccc1 |  | 11.3 µM (active) |
| CC(C)(c1cc(Cl)c(O)c(Cl)c1)c1cc(Cl)c(O)c(Cl)c1 |  | 9.58 µM (active) |
| COc1ccc(CO)cc1 | inactive |  |
| Oc1ccc(C2(c3ccc(O)cc3)c3ccccc3-c3ccccc32)cc1 | inactive |  |
| O=[N+]([O-])c1ccc(Cl)cc1 | inactive |  |
| O=C(O)CCCc1ccc(N(CCCl)CCCl)cc1 | inactive |  |
| O=P1(NCCCl)OCCCN1CCCl (centres undefined) | inactive |  |
| N#CCCCCC#N | inactive |  |
| CC(C)COP(=O)(OCC(C)C)OCC(C)C | inactive |  |
| COCC(=O)N(c1c(C)cccc1C)N1CCOC1=O | inactive |  |

| SMILES | outcome | AC50 |
| --- | --- | --- |
| CC(C)(C)C(=O)CCl | inactive |  |
| c1ccc(Nc2ccc3ccccc3c2)cc1 | inactive |  |
| O=[N+]([O-])O | inactive |  |
| Oc1cc(Cl)ccc1Cl | inactive |  |
| C=CC(=O)OCC(CC)CCCC (centres undefined) | inactive |  |
| [Cd+2].[Cl-].[Cl-] | inactive |  |
| CC1(C)[C@H](C(=O)O[C@H](C#N)c2cccc(Oc3ccccc3)c2)[C@@H]1C=C(Br)Br | inactive |  |
| O=C(CCl)c1ccccc1 | inactive |  |
| O=S(=O)(c1ccccc1)c1ccccc1 | inactive |  |
| O=c1[nH]c(Cl)c(Cl)cc1Cl | inactive |  |
| O=C1C(Cl)=C(Cl)C(=O)C(Cl)=C1Cl |  | 33.9 µM (active) |
| O=c1c2ccccc2c(=O)c2c1cc(Cl)c1[nH]c3c([nH]c12)c(Cl)cc1c(=O)c2ccccc2c(=O)c13 |  | 20 µM (active) |
| CCCCCCCCCCCC#N | inactive |  |
| CC(C)(C)C(O)C(Oc1ccc(-c2ccccc2)cc1)n1cncn1 (centres undefined) | inactive |  |
| O=C1C=CC(=O)C=C1 |  | 5.14 µM (active) and 4.77 µM (active) |
| Clc1ccc(-c2ccccc2)cc1 | inactive |  |
| CC(C)CCCCCCCOC(=O)c1ccccc1C(=O)OCCCCCCCC(C)C | inactive |  |
| COC(C)(C)CCC[C@H](C)C/C=C/C(C)=C/C(=O)OC(C)C |  | 20 µM (active) |
| CCc1cc(C)cc(CC)c1-c1c(OC(=O)C(C)(C)C)n2n(c1=O)CCOCC2 | inactive |  |
